# Experimental data taken from PubChem BioAssay (NCI).
# About 79,000 compounds went through this panel and 15% of them were active in at least one assay; those are over-represented in the sample as a whole. Values without a mark were called inactive. The source made the active and inactive calls. Rule as the data show it: active = growth inhibition above about 70%; inactive = the rest.
# Assay: NCI Yeast Anticancer Drug Screen. Data for the sgs1 mgt1 strain (AID 161);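 also: 0% = growth of cultures given vehicle only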
# Conditions: S. cerevisiae sgs1 mgt1 strain, at 50.0 µM, stronger effect = higher value
# Summary of the method: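 Genetically altered yeast, compound exposure, growth inhibition relative to vehicle.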
row,Compound,growth inhibition
1,Cc1ccc(O)c(C(c2cc(C)ccc2O)c2ccccc2Cl)c1,99.2% (active)
2,O=c1ssc(=Nc2ccc(Cl)cc2)n1-c1ccc(Cl)cc1,98.2% (active)
3,CC(=O)OC1CCC2(C)C(CCC3C4=CCC(C5COC(=O)C5)C4(C)CCC32)C1 (stereo unspecified),84.7% (active)
4,CCN(CC)CCCC(C)Nc1cc(F)cc2cccnc12 (stereo unspecified),88.8% (active)
5,CC1CN(CCCN2c3ccccc3Sc3ccc(Cl)cc32)C(C)(C)C1 (stereo unspecified),99.8% (active)
6,O=S(=O)(O)c1ccc2c(c1)C1C(C3C2C2(Cl)C(Cl)=C(Cl)C3(Cl)C2(Cl)Cl)C2(Cl)C(Cl)=C(Cl)C1(Cl)C2(Cl)Cl (stereo unspecified),81% (active)
7,OC(CN1CCC(c2ccccc2)CC1)c1ccc(Br)cc1 (stereo unspecified),83.2% (active)
8,CCOC(=O)/C(C#N)=C\c1cccc2ccccc12,91.8% (active)
9,COc1ccc2c(c1)CCC(N1CCCC(O)C1)C2 (stereo unspecified),87.2% (active)
10,COc1cccc(N2CCN(CC(O)COc3cc4c(c5c3CCCC5)CCCC4)CC2)c1 (stereo unspecified),62.5%
11,CC(=O)Oc1ccc(Cl)cc1Cc1cc(Cl)ccc1OC(C)=O,94.5% (active)
12,CC(O)c1c2c(cc3c1CC1(C3)Cc3cc4c(c(C(C)O)c3C1)CCC4)CCC2 (stereo unspecified),85.9% (active)
13,O=c1c2ccccc2nc(-c2ccccc2)n1NC(=S)Nc1ccc(Cl)cc1[N+](=O)[O-],40.6%
14,O=C(CCCN1CCc2[nH]c3cc(F)ccc3c2C1)c1ccc(F)cc1,90% (active)
15,OC(C(=Nc1ccccc1)c1ccccc1)c1ccccc1 (stereo unspecified),99.2% (active)
16,N#CC1CCCC(Cc2ccccc2)(c2ccccc2)C1=O (stereo unspecified),98.3% (active)
